# Source: the supplement of paper PMC10849652
# About 8,800 targets were measured; listed, in parts, are those with a hit and a random draw of the rest. About 0.5% of all pairs of compound and target were hits. Unmarked numbers belong to inactive results.
# How the values were obtained:
# Assay in all cases: log2 fold change, soluble protein after heating vs DMSO (PISA); higher = thermal stabilisation; K562 lysate, 10 uM; active = over 0.2 and 3.5 SD of the protein, either way, in both replicates (recomputed)
# vemurafenib = compound: CCCS(=O)(=O)Nc1ccc(F)c(C(=O)c2c[nH]c3ncc(-c4ccc(Cl)cc4)cc23)c1F [vemurafenib]
# Method in brief: (§1)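 Thermal stability, expressed as log-two fold change relative to solvent controls, is given from duplicates. Crude K562 extract in PBS pH 7.4 with 1 mM MgCl2, at 1 mg/mL protein, was treated with 10 μM compound for 30 min and heated in aliquots for 3 min across 48°C-58°C. After pooling, adjustment to 0.5% NP-40 at 4°C and centrifugation at 21,000xg for 90 min, supernatant protein was measured by TMTpro 16plex LC-MS/MS with channel sums equalised.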
# [1] = compound: CCCS(=O)(=O)Nc1ccc(F)c(C(=O)c2c[nH]c3ncc(Cl)cc23)c1F
# Method in brief: as §1
# barasertib = compound: CCN(CCCOc1ccc2c(Nc3cc(CC(=O)Nc4cccc(F)c4)[nH]n3)ncnc2c1)CCOP(=O)(O)O [barasertib]
# Method in brief: as §1
# [2] = compound: CC[C@@H]1C(=O)N(C)c2cnc(Nc3ccc(C(=O)NC4CCN(C)CC4)cc3OC)nc2N1C1CCCC1
# Method in brief: as §1
# volasertib = compound: CC[C@@H]1C(=O)N(C)c2cnc(Nc3ccc(C(=O)N[C@H]4CC[C@H](N5CCN(CC6CC6)CC5)CC4)cc3OC)nc2N1C(C)C [volasertib]
# Method in brief: as §1
# [3] = compound: CCn1c(C(=O)N(C2CC2)C2CC2)cc2c3c(ncn3C)c(Nc3cc(C)n(C)n3)nc21
# Method in brief: as §1
# [4] = compound: CCn1cc(-c2ccnc3[nH]c(-c4cccc(CN(C)C)c4)cc23)c(-c2ccc(NC(=O)N(C)C)cc2)n1
# Method in brief: as §1
# [5] = compound: CN1CCC(CNc2ccc3ncc(-c4cccc(OC(F)(F)F)c4)n3n2)CC1
# Method in brief: as §1
# saracatinib = compound: CN1CCN(CCOc2cc(OC3CCOCC3)c3c(Nc4c(Cl)ccc5c4OCO5)ncnc3c2)CC1 [saracatinib]
# Method in brief: as §1
# sotrastaurin = compound: CN1CCN(c2nc(C3=C(c4c[nH]c5ccccc45)C(=O)NC3=O)c3ccccc3n2)CC1 [sotrastaurin]
# Method in brief: as §1
# alvocidib = compound: CN1CC[C@H](c2c(O)cc(O)c3c(=O)cc(-c4ccccc4Cl)oc23)[C@H](O)C1 [alvocidib]
# Method in brief: as §1
# Tubastatin A = compound: CN1CCc2c(c3ccccc3n2Cc2ccc(C(=O)NO)cc2)C1 [Tubastatin A]
# Method in brief: as §1
# [6] = compound: CNC(=O)C1=CC=CC=C1NC2=NC(=NC=C2Cl)NC3=C(C=C(C=C3)N4CCOCC4)OC
# Method in brief: as §1
# defactinib = compound: CNC(=O)c1ccc(Nc2ncc(C(F)(F)F)c(NCc3nccnc3N(C)S(C)(=O)=O)n2)cc1 [defactinib]
# Method in brief: as §1
# [7] = compound: CNc1nc(-c2ccc3c(N)n[nH]c3c2)cc(N2C[C@@H](C(=O)NC3CCCCC3)CC[C@H]2C)n1
# Method in brief: as §1
# encorafenib = compound: COC(=O)N[C@@H](C)CNc1nccc(-c2cn(C(C)C)nc2-c2cc(Cl)cc(NS(C)(=O)=O)c2F)n1 [encorafenib]
# Method in brief: as §1
# [8] = compound: COC(=O)[C@H](CCSC)NC(=O)C1=C(C=C(C=C1)NC[C@H](CS)N)C2=CC=CC=C2
# Method in brief: as §1
# alisertib = compound: COc1cc(Nc2ncc3c(n2)-c2ccc(Cl)cc2C(c2c(F)cccc2OC)=NC3)ccc1C(=O)O [alisertib]
# Method in brief: as §1
# [9] = compound: COc1cc2nc(-c3cc(F)ccc3O)nc(N[C@@H]3CNC[C@H]3C(C)(C)O)c2cc1OC
# Method in brief: as §1
# gefitinib = compound: COc1cc2ncnc(Nc3ccc(F)c(Cl)c3)c2cc1OCCCN1CCOCC1 [gefitinib]
# Method in brief: as §1
# UniProt Q7L8L6, sequence (Q7L8L6 whole entry, looked up): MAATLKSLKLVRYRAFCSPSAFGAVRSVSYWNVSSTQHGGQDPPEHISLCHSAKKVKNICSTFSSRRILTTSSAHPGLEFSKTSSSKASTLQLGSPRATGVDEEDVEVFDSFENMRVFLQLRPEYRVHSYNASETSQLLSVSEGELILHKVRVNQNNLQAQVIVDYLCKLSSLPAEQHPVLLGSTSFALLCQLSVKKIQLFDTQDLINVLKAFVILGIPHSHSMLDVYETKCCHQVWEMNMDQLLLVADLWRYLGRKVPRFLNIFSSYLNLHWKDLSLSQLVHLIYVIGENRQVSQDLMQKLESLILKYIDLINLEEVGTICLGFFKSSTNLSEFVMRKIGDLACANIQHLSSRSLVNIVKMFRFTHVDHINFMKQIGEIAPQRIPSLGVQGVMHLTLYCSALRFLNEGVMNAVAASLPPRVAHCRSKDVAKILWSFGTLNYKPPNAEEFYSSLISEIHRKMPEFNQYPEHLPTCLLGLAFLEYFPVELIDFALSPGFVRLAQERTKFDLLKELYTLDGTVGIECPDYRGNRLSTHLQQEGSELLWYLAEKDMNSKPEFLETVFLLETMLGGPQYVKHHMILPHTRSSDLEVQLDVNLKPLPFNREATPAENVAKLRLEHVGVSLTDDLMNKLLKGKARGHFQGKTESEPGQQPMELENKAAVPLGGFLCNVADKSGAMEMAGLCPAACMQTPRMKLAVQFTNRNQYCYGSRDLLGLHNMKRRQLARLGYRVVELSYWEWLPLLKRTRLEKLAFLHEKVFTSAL
# UniProt Q9NSD9, sequence (Q9NSD9 whole entry, looked up): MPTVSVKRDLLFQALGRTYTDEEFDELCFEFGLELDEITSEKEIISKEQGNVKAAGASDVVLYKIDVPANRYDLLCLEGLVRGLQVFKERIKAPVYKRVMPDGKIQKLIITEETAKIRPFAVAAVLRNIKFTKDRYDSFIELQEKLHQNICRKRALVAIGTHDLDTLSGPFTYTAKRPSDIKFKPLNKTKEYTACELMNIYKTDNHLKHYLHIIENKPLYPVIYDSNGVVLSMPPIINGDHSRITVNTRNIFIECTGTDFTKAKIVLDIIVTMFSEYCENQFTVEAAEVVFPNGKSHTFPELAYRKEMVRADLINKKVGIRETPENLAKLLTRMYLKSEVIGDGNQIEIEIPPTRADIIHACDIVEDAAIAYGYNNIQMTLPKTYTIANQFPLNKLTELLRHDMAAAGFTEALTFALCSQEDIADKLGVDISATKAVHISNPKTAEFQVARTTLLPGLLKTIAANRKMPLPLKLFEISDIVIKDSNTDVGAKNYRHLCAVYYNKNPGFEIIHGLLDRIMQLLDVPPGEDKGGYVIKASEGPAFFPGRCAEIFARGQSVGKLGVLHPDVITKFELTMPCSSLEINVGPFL
# UniProt O14526, sequence (O14526 whole entry, looked up): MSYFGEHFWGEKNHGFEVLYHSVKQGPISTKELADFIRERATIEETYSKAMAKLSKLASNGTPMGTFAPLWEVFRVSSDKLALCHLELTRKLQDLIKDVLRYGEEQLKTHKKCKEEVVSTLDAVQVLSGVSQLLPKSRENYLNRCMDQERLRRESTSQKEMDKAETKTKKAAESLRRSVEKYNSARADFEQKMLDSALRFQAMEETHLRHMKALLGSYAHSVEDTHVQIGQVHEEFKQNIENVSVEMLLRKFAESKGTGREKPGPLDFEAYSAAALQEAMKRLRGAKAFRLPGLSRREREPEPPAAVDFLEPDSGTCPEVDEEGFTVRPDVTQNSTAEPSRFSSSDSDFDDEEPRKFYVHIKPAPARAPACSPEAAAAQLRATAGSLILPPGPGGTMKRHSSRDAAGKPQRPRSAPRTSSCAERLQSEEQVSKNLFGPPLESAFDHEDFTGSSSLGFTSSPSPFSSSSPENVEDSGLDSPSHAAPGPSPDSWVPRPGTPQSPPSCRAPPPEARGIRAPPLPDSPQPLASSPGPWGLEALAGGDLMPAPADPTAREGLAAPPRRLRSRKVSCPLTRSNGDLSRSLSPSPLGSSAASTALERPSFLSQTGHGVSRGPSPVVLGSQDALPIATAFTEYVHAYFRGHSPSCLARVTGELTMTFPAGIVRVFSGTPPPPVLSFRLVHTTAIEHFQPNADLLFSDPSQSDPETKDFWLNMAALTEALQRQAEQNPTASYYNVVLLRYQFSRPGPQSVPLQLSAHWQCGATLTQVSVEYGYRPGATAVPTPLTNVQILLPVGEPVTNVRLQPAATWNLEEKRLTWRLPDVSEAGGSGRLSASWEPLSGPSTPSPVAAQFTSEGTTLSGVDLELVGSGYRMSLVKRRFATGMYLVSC
# UniProt P02792, sequence (P02792 whole entry, looked up): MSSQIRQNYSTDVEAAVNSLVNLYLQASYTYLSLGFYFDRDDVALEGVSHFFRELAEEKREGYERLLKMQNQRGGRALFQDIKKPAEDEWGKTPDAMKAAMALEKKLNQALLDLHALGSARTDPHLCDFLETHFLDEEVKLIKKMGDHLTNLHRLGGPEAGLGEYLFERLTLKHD
# UniProt Q92562, sequence (Q92562 whole entry, looked up): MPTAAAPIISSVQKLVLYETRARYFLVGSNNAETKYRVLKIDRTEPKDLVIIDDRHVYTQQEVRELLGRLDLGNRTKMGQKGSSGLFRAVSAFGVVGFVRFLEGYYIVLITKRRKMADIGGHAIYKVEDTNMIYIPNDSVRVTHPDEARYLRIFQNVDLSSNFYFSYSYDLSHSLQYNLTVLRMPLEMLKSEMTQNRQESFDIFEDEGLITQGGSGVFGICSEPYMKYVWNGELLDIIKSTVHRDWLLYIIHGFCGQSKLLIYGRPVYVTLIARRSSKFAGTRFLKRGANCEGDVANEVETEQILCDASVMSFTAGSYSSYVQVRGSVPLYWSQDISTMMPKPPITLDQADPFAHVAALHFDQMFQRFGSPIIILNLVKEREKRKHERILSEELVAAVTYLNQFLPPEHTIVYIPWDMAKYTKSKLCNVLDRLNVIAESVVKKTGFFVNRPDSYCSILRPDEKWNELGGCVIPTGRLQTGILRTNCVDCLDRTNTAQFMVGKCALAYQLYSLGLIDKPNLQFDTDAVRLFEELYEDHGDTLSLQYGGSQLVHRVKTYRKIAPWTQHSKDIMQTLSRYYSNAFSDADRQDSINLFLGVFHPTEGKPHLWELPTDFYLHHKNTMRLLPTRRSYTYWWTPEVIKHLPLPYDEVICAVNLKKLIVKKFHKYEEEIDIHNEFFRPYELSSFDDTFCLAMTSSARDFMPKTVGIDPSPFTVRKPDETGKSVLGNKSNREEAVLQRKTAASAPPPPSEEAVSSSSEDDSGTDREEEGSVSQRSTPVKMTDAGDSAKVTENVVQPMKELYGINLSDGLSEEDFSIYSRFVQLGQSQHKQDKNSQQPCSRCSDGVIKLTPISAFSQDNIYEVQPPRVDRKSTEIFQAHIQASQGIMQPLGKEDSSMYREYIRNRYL
# UniProt P11474, sequence (P11474 whole entry, looked up): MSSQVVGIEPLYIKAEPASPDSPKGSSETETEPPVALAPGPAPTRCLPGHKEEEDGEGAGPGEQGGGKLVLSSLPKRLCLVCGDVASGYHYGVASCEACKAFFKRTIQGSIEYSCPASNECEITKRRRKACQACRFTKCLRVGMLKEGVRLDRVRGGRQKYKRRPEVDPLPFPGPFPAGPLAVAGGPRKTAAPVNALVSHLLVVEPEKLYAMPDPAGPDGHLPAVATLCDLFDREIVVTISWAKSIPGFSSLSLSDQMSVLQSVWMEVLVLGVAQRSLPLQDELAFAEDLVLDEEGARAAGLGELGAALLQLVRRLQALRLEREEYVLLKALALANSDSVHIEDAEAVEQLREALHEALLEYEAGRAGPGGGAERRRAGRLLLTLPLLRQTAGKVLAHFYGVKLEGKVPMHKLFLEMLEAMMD
# UniProt Q8NCA5, sequence (Q8NCA5 whole entry, looked up): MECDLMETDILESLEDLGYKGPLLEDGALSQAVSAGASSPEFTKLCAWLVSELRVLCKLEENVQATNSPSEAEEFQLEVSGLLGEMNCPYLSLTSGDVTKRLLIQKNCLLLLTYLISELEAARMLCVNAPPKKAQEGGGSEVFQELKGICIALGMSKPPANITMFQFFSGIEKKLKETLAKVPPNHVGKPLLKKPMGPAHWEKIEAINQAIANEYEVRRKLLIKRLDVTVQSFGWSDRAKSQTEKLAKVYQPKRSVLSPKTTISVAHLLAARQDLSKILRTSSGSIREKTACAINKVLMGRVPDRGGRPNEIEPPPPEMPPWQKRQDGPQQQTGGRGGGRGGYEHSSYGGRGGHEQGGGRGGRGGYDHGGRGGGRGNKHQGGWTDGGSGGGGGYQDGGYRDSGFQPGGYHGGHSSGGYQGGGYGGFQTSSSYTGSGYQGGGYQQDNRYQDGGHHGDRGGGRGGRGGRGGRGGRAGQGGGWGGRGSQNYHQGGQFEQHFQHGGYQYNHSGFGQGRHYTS
# UniProt Q9NZN4, sequence (Q9NZN4 whole entry, looked up): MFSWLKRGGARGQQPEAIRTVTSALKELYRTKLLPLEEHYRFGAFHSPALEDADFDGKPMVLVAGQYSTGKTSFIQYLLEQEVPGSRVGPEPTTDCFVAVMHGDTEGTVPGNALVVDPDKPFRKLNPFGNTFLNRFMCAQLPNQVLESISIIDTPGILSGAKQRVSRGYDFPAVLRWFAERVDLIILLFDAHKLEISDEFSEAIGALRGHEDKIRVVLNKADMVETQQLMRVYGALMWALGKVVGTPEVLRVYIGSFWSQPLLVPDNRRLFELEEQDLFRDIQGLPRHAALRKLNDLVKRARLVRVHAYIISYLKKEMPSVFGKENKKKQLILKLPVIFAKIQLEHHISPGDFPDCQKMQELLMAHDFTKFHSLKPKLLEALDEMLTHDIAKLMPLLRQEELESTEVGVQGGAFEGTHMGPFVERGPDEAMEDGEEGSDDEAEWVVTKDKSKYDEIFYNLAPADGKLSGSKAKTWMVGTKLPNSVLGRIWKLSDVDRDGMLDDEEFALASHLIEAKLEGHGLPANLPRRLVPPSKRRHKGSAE
Target,log2 fold change (vemurafenib),log2 fold change [1],log2 fold change (barasertib),log2 fold change [2],log2 fold change (volasertib),log2 fold change [3],log2 fold change [4],log2 fold change [5],log2 fold change (saracatinib),log2 fold change (sotrastaurin),log2 fold change (alvocidib),log2 fold change (Tubastatin A),log2 fold change [6],log2 fold change (defactinib),log2 fold change [7],log2 fold change (encorafenib),log2 fold change [8],log2 fold change (alisertib),log2 fold change [9],log2 fold change (gefitinib)
FIG4 (UniProt Q92562),0.107,0.071,-0.085,-0.201,-0.012,-0.045,0.104,-0.012,0.032,0.092,-0.106,0.012,-0.004,-0.039,-0.016,0.064,0.037,-0.145,0.079,0.148
FREM2 (UniProt Q5SZK8),0.003,-0.082,0.136,-0.072,0.026,0.014,-0.366,0.151,0.051,0.056,-0.114,0.068,-0.034,-0.005,-0.038,0.031,-0.022,0.098,-0.013,0.164
FTSJ3 (UniProt Q8IY81),-0.004,-0.011,0.006,0.011,-0.033,0.024,0,-0.005,0.015,-0.003,0.031,-0.073,-0.018,0.026,0.007,-0.028,0.031,0.005,-0.036,0.004
ESRRA (UniProt P11474),0.058,0.005,0.041,0.03,-0.075,-0.039,0.569 (active),-0.283,-0.055,0.053,0.167,-0.169,0.033,-0.086,-0.04,0.048,-0.072,-0.045,-0.029,0.07
FASTKD5 (UniProt Q7L8L6),-0.003,0.008,-0.047,0.073,-0.065,0.028,0.082,-0.245,0.043,-0.026,0.024,-0.11,0.03,0.011,-0.017,0.064,0.135,0.002,0.072,-0.018
FTL (UniProt P02792),-0.063,0.047,-0.005,0.03,0.06,-0.327,-0.041,0.092,0.058,0.036,0.013,0.187,-0.04,0.15,-0.097,0.145,-0.076,0.067,0.007,-0.024
FARSB (UniProt Q9NSD9),-0.009,0.006,0.018,0.003,-0.024,0.016,0,-0.018,0.022,0.095,0.003,-0.056,-0.012,-0.014,-0.012,-0.029,0.067,0.002,0.005,-0.013
FAM98A (UniProt Q8NCA5),0.063,0.032,-0.016,0.045,-0.029,-0.005,0.088,-0.08,-0.028,0.017,0.042,-0.04,0.028,0.01,0.086,-0.004,0.025,-0.028,-0.014,0.037
EHD2 (UniProt Q9NZN4),0.046,0,0.022,0.007,-0.111,0.005,0.016,-0.066,0.075,0.017,-0.012,-0.051,0.055,0.032,-0.037,0.001,0.246,-0.015,0.071,-0.04
ESPL1 (UniProt Q14674),0.049,0.204,0.054,0.039,0.09,-0.002,-0.047,-0.012,-0.065,-0.023,0.044,-0.023,0.129,-0.188,0.053,0.101,-0.013,0.004,-0.233,-0.009
FCHO1 (UniProt O14526),0.023,0.033,0.02,0.023,-0.062,-0.026,-0.053,-0.004,0.006,-0.015,0.027,-0.188,0.038,0.039,0.038,0.009,0.076,0.009,-0.021,0.003
